Laboratory results reported in PubChem BioAssay (EPA / NIEHS).
Where “and” joins values, the source holds several entries; their conditions need not be identical. Equal entries are not always repeated. Records with an inconclusive call do not appear. More than one record can exist for a structure, and the calls need not agree. Calls of active or inactive are those of the source. How the source made its calls: active means hit-call score of the fitted dose curve at least 0.9, where 1 is the maximum; inconclusive means response in the unintended direction; inactive means score below 0.9.

What was measured:
[1] = TOX21_p53_BLA_p3_viability: Viability Assessment in the Tox21 HCT-116 p53 Agonism Beta-lactamase Assay, Phase 3 (AID 2283593);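 further: cells exposed to compound for 16 h before reading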
Procedure, shortened: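 HCT-116 cells (4000/well) rested 5 h at 37C, then got DMSO compounds by pin tool (217-fold dilution) for 16 h at 37C, 5% CO2. After the bla read, CellTiter-Glo was added and luminescence read at 30 min, room temperature.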

[2] = target: Cellular tumor antigen p53 (Homo sapiens) (UniProt P04637); assay: TOX21_p53_BLA_p3_ratio: Tox21 HCT-116 p53 Agonism Beta-lactamase Assay, Ratio, Phase 3 (AID 2283596)
Sequence of Cellular tumor antigen p53 (Homo sapiens) (P04637 whole entry, looked up): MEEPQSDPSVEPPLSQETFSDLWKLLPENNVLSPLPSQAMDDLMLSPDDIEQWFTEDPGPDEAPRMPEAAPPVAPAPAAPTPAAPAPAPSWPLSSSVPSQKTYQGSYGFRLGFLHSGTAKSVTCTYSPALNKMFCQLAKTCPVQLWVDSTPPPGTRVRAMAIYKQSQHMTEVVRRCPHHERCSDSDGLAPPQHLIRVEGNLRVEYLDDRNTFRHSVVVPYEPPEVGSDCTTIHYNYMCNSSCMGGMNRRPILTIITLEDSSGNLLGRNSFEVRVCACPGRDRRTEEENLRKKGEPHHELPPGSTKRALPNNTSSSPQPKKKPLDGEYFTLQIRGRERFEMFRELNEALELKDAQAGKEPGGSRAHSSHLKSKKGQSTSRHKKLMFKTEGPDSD
Procedure, shortened: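 HCT116 p53-bla cells (4000/well) given compound in DMSO (217-fold dilution) after 5 h, incubated 16 h at 37C. CCF4-AM substrate 2 h at room temperature; 460/530 nm emission ratio, gain fitted against DMSO.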

[3] = TOX21_p53_BLA_p4_viability: Viability Assessment in the Tox21 HCT-116 p53 Agonism Beta-lactamase Assay, Phase 4 (AID 2283597);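 further: hits lower the luminescence signal meaning cytotoxicity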
Procedure, shortened: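 HCT116 p53-bla cells (4000/well) rested 5 h at 37C, then received compounds in DMSO (217-fold dilution) for 16 h at 37C, 5% CO2. CellTiter-Glo was added after the CCF4-AM read, and luminescence was read after 30 min at room temperature.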

[4] = target: Cellular tumor antigen p53 (Homo sapiens) (UniProt P04637); assay: TOX21_p53_BLA_p5_ratio: Tox21 HCT-116 p53 Agonism Beta-lactamase Assay, Ratio, Phase 5 (AID 2283599)
Procedure, shortened: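 HCT-116 cells carrying a p53-inducible beta-lactamase reporter were seeded at 4000 cells/well and dosed after 5 h with compound in DMSO (217-fold dilution). After 16 h at 37C, CCF4-AM substrate was added for 2 h, and the 460/530 nm emission ratio was scored as gain-of-signal versus DMSO.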

[5] = TOX21_p53_BLA_p5_viability: Viability Assessment in the Tox21 HCT-116 p53 Agonism Beta-lactamase Assay, Phase 5 (AID 2283600)
Procedure, shortened: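 Cells were plated at 4000/well, rested 5 h at 37C, then given compounds in DMSO (217-fold dilution) for 16 h at 37C, 5% CO2. Following the CCF4-AM beta-lactamase read, CellTiter-Glo was added and luminescence was read after 30 min at room temperature.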

[6] = target: Cellular tumor antigen p53 (Homo sapiens) (UniProt P04637); assay: TOX21_p53_BLA_p4_ratio: Tox21 HCT-116 p53 Agonism Beta-lactamase Assay, Ratio, Phase 4 (AID 2283601)
Procedure, shortened: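 HCT116 cells carrying an inducible beta-lactamase reporter were plated at 4000 cells/well, rested 5 h, then exposed to compounds in DMSO (217-fold dilution) for 16 h at 37C. CCF4-AM substrate was loaded 2 h at room temperature; 460/530 nm emission ratio scored gain-of-signal versus DMSO.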

[7] = Tanguay_ZF_120hpf_MORT_legacy: (Legacy) Oregon State University Tanguay Lab 120 Hour Post-fertilization zebrafish Assay for Mortality (AID 2283633);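 on AC50: fitted as increase in binary mortality versus DMSO negative control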
Procedure, shortened: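 Dechorionated Tropical 5D wild-type zebrafish embryos, one per well from 6 hpf, were statically exposed at 28C in the dark until 120 hpf (0.64% DMSO final). Mortality was scored as present/absent by brightfield microscopy, fitted positively versus DMSO.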

[8] = Tanguay_ZF_120hpf_YSE_legacy: (Legacy) Oregon State University Tanguay Lab 120 Hour Post-fertilization zebrafish Assay for Yolk Sac Edema (AID 2283634)
Procedure, shortened: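 Tropical 5D wild-type embryos, dechorionated with pronase at 4 hpf, were exposed singly from 6 hpf to 120 hpf under static, sealed, dark conditions at 28C with 0.64% DMSO final. Yolk sac edema was scored present/absent by brightfield microscopy.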

[9] = target: Cellular tumor antigen p53 (Homo sapiens) (UniProt P04637); assay: TOX21_p53_BLA_p2_ratio: Tox21 HCT-116 p53 Agonism Beta-lactamase Assay, Ratio, Phase 2 (AID 2283592)
Procedure, shortened: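 HCT116 cells carrying a p53-responsive beta-lactamase reporter were plated, incubated 5 h at 37C, then dosed with compounds in DMSO (217-fold dilution) for 16 h. CCF4-AM substrate was added for 2 h at room temperature; the 460/530 nm emission ratio gave gain-of-signal activity relative to DMSO.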

Measured: AC50

COC(=O)c1sccc1S(=O)(=O)NC(=O)Nc1nc(C)nc(OC)n1
not listed: [7] | [8] | [9]
inactive: all other assays above

CC(C)(c1ccc(OCC2CO2)cc1)c1ccc(OCC2CO2)cc1 (stereo not given)
inactive: [1] | [4] | [5] | [6]
active: [1] 64.5 µM | [2] 84.2 µM and 80.6 µM | [3] 70.9 µM and 72.2 µM | [4] 87.1 µM | [6] 79.4 µM

P.[In]
not listed: [7] | [8] | [9]
inactive: all other assays above

CCC(=O)C(CC(C)N(C)C)(c1ccccc1)c1ccccc1 (stereo not given)
inactive: [2] | [4] | [6] | [7]

CC(=O)C(Cl)C(=O)N(C)C (stereo not given)
inactive: [2] | [3] | [4] | [5] | [6]

CCCCCCCCCl
not listed: [7] | [8] | [9]
inactive: all other assays above

CCOP(=O)(CN(CCO)CCO)OCC
inactive: [1] | [3]

CC(C)(C)c1cc(O)ccc1O
active: [7] 32 µM
not listed: [9]
inactive: all other assays above

NN=C(N)N
inactive: [9] | [2] | [4] | [6]

N#CN=C(N)N
inactive: [2] | [3] | [4] | [5] | [6]

O=C(O)C(F)(F)C(F)(F)C(F)(F)C(F)(F)C(F)(F)C(F)(F)F
inactive: [1] | [3] | [4] | [7] | [8]

CC(C)CCCCCCOC(=O)c1ccccc1C(=O)OCCCCCCC(C)C
inactive: [9] | [3]

O=C(NCO)NCO
inactive: [2] | [3] | [5] | [6]

OCc1ccco1
inactive: [1] | [2] | [5] | [6]

Clc1ccc(C2(Cn3cncn3)CC(Br)CO2)c(Cl)c1 (stereo not given)
not listed: [7] | [8] | [9]
inactive: all other assays above

CCOC(=O)CP(=O)(OCC)OCC
inactive: [1] | [2] | [6]

Cl/C=C/Cl
inactive: [1] | [2] | [5] | [6]

COc1cccc(C=O)c1
inactive: [1] | [2] | [4] | [5] | [6]

C[C@H]1O[C@@H](O[C@H]2[C@@H](O)C[C@H](O[C@H]3[C@@H](O)C[C@H](O[C@H]4CC[C@@]5(C)[C@H](CC[C@@H]6[C@@H]5CC[C@]5(C)[C@@H](C7=CC(=O)OC7)CC[C@]65O)C4)O[C@@H]3C)O[C@@H]2C)C[C@H](O)[C@@H]1O
active: [1] 30 nM and 51.3 nM | [3] 40.5 nM and 66.7 nM | [5] 0.028 µM
inactive: [2] | [4] | [5] | [6]

ClCc1ccccn1
inactive: [9] | [3] | [4] | [5] | [6]
